Compound activity: PubChem, National Center for Advancing Translational Sciences (NCATS)
Sfp inh: qHTS Assay for Inhibitors of Bacillus subtilis Sfp phosphopantetheinyl transferase (PPTase); Potency, µM, without a hit: largest response in the series, negative = inhibition, most hits filed as inhibitors; 310,000 tested, 3.5% active; 4'-phosphopantetheinyl transferase ffp (Bacillus subtilis), Q9F4F7; Biochemical Sfp PPTase activity, qHTS;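 also: the enzyme is Sfp with the accession as filed and its product quenches rhodamine fluorescence; 0% = enzyme reaction without inhibitor and -100% = no enzyme wells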
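Fluorescence-quenching assay with 15 nM Sfp, 5 uM rhodamine-CoA and 12.5 uM BHQ-2-labelled ybbR peptide in pH 7.6 Hepes/MgCl2 buffer. Enzyme was pre-incubated with compound for 15 min at room temperature. Rate was taken from the 30-min fluorescence change (525/598 nm).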
HP1b chromo inh: HTS for Inhibitors of HP1-beta Chromodomain Interactions with Methylated Histone Tails. Chromobox protein homolog 1 (Homo sapiens), P83916. AlphaScreen HP1-beta / biotin-H3K9me3 peptide binding. Potency, µM (doses to about 114 µM), inactives show at the highest dose activity change, negative = inhibition, actives largely listed as inhibitors. 390,000 tested, 0.56% active; also: nearly all actives have a fitted effect of over 70% in size
Target sequence (P83916 whole entry, looked up): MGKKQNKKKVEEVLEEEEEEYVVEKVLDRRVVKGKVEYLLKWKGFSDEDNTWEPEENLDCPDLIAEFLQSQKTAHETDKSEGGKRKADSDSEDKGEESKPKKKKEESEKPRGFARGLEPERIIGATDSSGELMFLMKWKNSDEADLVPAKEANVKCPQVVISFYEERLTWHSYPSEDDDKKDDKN
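Compound inhibition of the preformed complex between 50 nM HP1-beta and 50 nM biotinylated H3K9me3 peptide was read by AlphaScreen. Buffer was PBS pH 7.4 with 0.01% Tween-20. Incubations ran 30 min at room temperature, with 10 ug/mL donor/acceptor beads.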
BAZ2B inh: qHTS Assay for Inhibitors of BAZ2B | Bromodomain adjacent to zinc finger domain protein 2B (Homo sapiens), Q9UIF8 | AlphaScreen BAZ2B-H3K14Ac peptide displacement | Potency, µM (series often up to 114 µM), inactives show top-dose activity change, negative = inhibition, usual class: inhibitors | 360,000 tested, 4.4% active | AID 504333, 2011; also: % is scaled to controls: 0 for no effect and ±100 for the full control effect; nearly all actives have a fitted effect of over 60% in size
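Complex of BAZ2B and biotin-H3K14Ac (50 nM apiece) forms over 30 min at RT, then faces library compounds up to 110 uM for another 30 min; AlphaScreen beads added, 20 min dark incubation, luminescence read.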
JMJD2A Tudor: qHTS Assay for Inhibitors of JMJD2A-Tudor Domain; Lysine-specific demethylase 4A (Homo sapiens), O75164; AlphaScreen JMJD2A-Tudor / H3K4me3 peptide binding; Potency, µM (top dose mostly 114 µM), for inactives: top-dose activity change, negative = inhibition, hits mostly inhibitors; 390,000 tested, 4.4% active; also: % is scaled to controls: 0 for no effect and ±100 for the full control effect; nearly all actives have a fitted effect of over 50% in size
G9a block: qHTS Assay for Inhibitors of Histone Lysine Methyltransferase G9a; Histone-lysine N-methyltransferase EHMT2 (Homo sapiens), Q96KQ7; G9a H3K9 monomethylation, AlphaScreen, 2 h; Potency, µM (series often up to 102 µM), for inactives: at the top dose activity, negative = inhibition, most hits filed as inhibitors; 350,000 tested, 8.8% active; also: % is scaled to controls: 0 for no effect and ±100 for the full control effect; nearly all actives have a fitted effect of over 75% in size
Target sequence (Q96KQ7 913-1193 limits assumed): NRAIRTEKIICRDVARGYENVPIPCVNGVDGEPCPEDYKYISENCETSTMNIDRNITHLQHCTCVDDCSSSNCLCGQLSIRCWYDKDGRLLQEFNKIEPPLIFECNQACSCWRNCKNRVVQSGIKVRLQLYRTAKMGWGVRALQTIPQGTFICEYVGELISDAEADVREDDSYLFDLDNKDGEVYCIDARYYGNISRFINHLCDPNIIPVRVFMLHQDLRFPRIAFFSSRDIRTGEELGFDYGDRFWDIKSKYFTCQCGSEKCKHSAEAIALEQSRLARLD
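Quantitative HTS format: methyltransferase activity on a biotin-tagged H3K9 peptide is measured by AlphaScreen, using a rabbit anti-monomethyl-H3K9 antibody with streptavidin donor and anti-IgG acceptor beads. Final levels are 20 nM enzyme, 500 nM peptide, 20 uM SAM; 2 h RT.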
Starred values were filed as active, the others as inactive; [ ] = remark or other dose. This is a sample that favours compounds with a hit; in the whole collection about 12% have one here. Calls follow the shape of the dose curve; as a rule, active = well fitted curve in the direction sought with a large enough effect; inconclusive = small, poorly fitted or top-dose-only effect, or another doubt; inactive = no such curve, though single readings can be large; an effect the other way counts as inactive or inconclusive. Potency is read from the fitted curve at half-maximal effect.

What do the screens show for `CC(C)CC1CC(C)(c2csc(NNC(=O)c3ccccc3)n2)OC1=O` (stereo not drawn)?
Sfp inh: -5.7%; HP1b chromo inh: 28.8%; BAZ2B inh: 0.1%; JMJD2A Tudor: -9.7%; G9a block: 44.7µM*

How did CC(C)(C)NC(=O)CSc1nnc(Cc2ccccc2)n1CC1CCCO1 (stereo not drawn) do in these assays?
Sfp inh: 11.8%; HP1b chromo inh: 8.4%; BAZ2B inh: -20.5%; JMJD2A Tudor: -8.2%; G9a block: -32.2%

How did CCCCCc1cc(=O)c2ccccc2o1 do in these assays?
HP1b chromo inh: 52.7%; JMJD2A Tudor: 14.3%

How did CC(=O)c1c(C)[nH]c(C(=O)Nc2nccs2)c1C do in these assays?
Sfp inh: -1.0%; HP1b chromo inh: -10.5%; BAZ2B inh: inconclusive; JMJD2A Tudor: 22.4µM*; G9a block: 8.1%

Results for O=C(CNC(=O)c1ccc(F)cc1)N/N=C/c1cc(Br)ccc1OC(=O)/C=C/c1ccco1 ?
Sfp inh: 25.1µM*; HP1b chromo inh: 34.7%; BAZ2B inh: -7.2%; JMJD2A Tudor: -6.6%[11.4 µM]; G9a block: 22.9%[59 µM]

Results for CCOC(=O)c1cnc2c(ccc3ccccc32)c1Nc1cccc(OC)c1 ?
HP1b chromo inh: 87.3%; BAZ2B inh: 18.9%; JMJD2A Tudor: 22.5%; G9a block: 32.7%[59 µM]

Results for COc1ccc(S(=O)(=O)Nc2ccc3c(c2)OCO3)cc1OC ?
Sfp inh: -7.7%; HP1b chromo inh: 6.9%; BAZ2B inh: -5.3%; JMJD2A Tudor: -22.5%; G9a block: 50.1µM*

How did O=C(O)c1ccc(N/N=C/c2ccc(C(F)(F)F)cc2)cc1 do in these assays?
Sfp inh: -0.5%; HP1b chromo inh: -7.2%; BAZ2B inh: inconclusive; JMJD2A Tudor: -34.9%; G9a block: 35.5µM*

How did CNC(=S)Nc1sc2c(c1C(=O)OC)CCC2 do in these assays?
Sfp inh: 24.4%; HP1b chromo inh: 5.4%; BAZ2B inh: 3.8%; JMJD2A Tudor: 89.1µM*; G9a block: 15.8µM*

Results for CN(C(=O)/C=C/c1ccc([N+](=O)[O-])s1)c1ccccc1 ?
Sfp inh: -3.9%; HP1b chromo inh: -14.3%; BAZ2B inh: 39.8µM*; JMJD2A Tudor: inconclusive; G9a block: 44.7µM*

How did CCCC(=O)N(C1CC(C)C(C#N)(C#N)C1(C#N)C#N)N(C)C (stereo not drawn) do in these assays?
Sfp inh: 1.78µM*; HP1b chromo inh: 4.1%; BAZ2B inh: 15.9%; JMJD2A Tudor: -32.8%; G9a block: 7.08µM*

How did Cn1c(=O)c2ccccc2n2c(CCl)nnc12 do in these assays?
Sfp inh: 21.7%; HP1b chromo inh: 25.7%; BAZ2B inh: -2.3%; JMJD2A Tudor: -3.5%; G9a block: -7.7%

What do the screens show for `COc1ccccc1OCC(=O)Nc1cc(NC(=O)COc2ccccc2OC)cc(C(=O)O)c1`?
Sfp inh: 11.6%; HP1b chromo inh: 12.6%; BAZ2B inh: -10.4%; JMJD2A Tudor: -23.8%; G9a block: 3.9%

What do the screens show for `COc1ccccc1N1CCN(CCCCOc2cccc3ccccc23)CC1`?
Sfp inh: -17.8%; HP1b chromo inh: -19.5%; BAZ2B inh: 35.5µM*; JMJD2A Tudor: inconclusive; G9a block: 44.7µM*

Results for CCOc1ccc2nc(NS(=O)(=O)c3ccc4c(c3)n(C)c(=O)n4C)sc2c1 ?
Sfp inh: -1.4%; HP1b chromo inh: 45.0%; BAZ2B inh: 56.2µM*; JMJD2A Tudor: 7.0%; G9a block: inconclusive

How did COC(=O)c1c(NC(C)=O)sc2c1CCCC2 do in these assays?
Sfp inh: -13.5%; HP1b chromo inh: 33.1%; BAZ2B inh: -12.1%; JMJD2A Tudor: 3.3%; G9a block: -26.2%[59 µM]

Results for Clc1cc(Br)ccc1OCCOCCN1CCOCC1 ?
Sfp inh: -23.9%; HP1b chromo inh: -22.2%; BAZ2B inh: inconclusive; JMJD2A Tudor: 7.08µM*; G9a block: inconclusive

How did Clc1ccc(/C=N/Nc2ncnc3nc[nH]c23)cc1 do in these assays?
Sfp inh: -9.3%; HP1b chromo inh: 16.3%; BAZ2B inh: -16.9%; JMJD2A Tudor: -13.4%; G9a block: 10.3%

What do the screens show for `COc1ccc(-n2c(=O)c3c4c(sc3n3cnnc23)CC(C)CC4)cc1` (stereo not drawn)?
HP1b chromo inh: 12.3%; JMJD2A Tudor: -10.1%[57.1 µM]

What do the screens show for `Cc1ccc[n+](-c2[nH]c(=O)sc2/C=N/N=C(\[O-])c2cccnc2)c1`?
Sfp inh: -12.3%; HP1b chromo inh: 40.7%; BAZ2B inh: -11.5%; JMJD2A Tudor: -1.5%; G9a block: inconclusive

What do the screens show for `CC(O)/C=C/c1cccc[n+]1C` (stereo not drawn)?
Sfp inh: -20.9%; HP1b chromo inh: 19.0%; BAZ2B inh: 3.8%; JMJD2A Tudor: 39.8µM*; G9a block: 10µM*

Results for Cc1ccc(C)c(NC(=O)c2nc(S(=O)(=O)Cc3ccc(F)cc3)ncc2Cl)c1 ?
HP1b chromo inh: 55.2%; BAZ2B inh: 1.3%; JMJD2A Tudor: 9.1%; G9a block: -3.2%[59 µM]

How did CCN(Cc1ccccc1)C(=O)c1[nH]c2ccc(OC)cc2c1C do in these assays?
Sfp inh: 1.8%; HP1b chromo inh: 23.4%; BAZ2B inh: -14.0%; JMJD2A Tudor: -12.1%; G9a block: 0.3%

What do the screens show for `C=CCN1CCN(C(=O)c2c(-c3ccccc3)noc2C)CC1`?
Sfp inh: 18.7%; HP1b chromo inh: 33.9%; BAZ2B inh: 0.1%; JMJD2A Tudor: -13.8%; G9a block: 31.0%

How did CC(C)=Cc1c(O)nc2ccccn2c1=O do in these assays?
Sfp inh: 9.3%; HP1b chromo inh: 18.3%; BAZ2B inh: -25.7%; JMJD2A Tudor: -15.0%; G9a block: -3.8%

What do the screens show for `COc1ccc(N/N=C(\C=N\O)C(=O)c2ccc(OC)cc2)cc1`?
Sfp inh: 0.4%; HP1b chromo inh: -7.8%; BAZ2B inh: 39.8µM*; JMJD2A Tudor: inconclusive; G9a block: 50.1µM*

What do the screens show for `COc1cc(O)c(C(CCN2CCCC2)c2ccc3c(c2)OCO3)c(OC)c1` (stereo not drawn)?
Sfp inh: -6.7%; HP1b chromo inh: -9.1%; BAZ2B inh: inconclusive; JMJD2A Tudor: inconclusive; G9a block: -1.1%[12.7 µM]

Results for CC(=O)Nc1ccc(N2C(=O)CC(Sc3nc4ccccc4s3)C2=O)cc1 (stereo not drawn) ?
Sfp inh: -7.6%; HP1b chromo inh: 34.7%; BAZ2B inh: -31.7%; JMJD2A Tudor: -16.6%; G9a block: 28.2µM*

How did COC(=O)c1[nH]c(C)c(/C(O)=C2\C(=O)C(=O)N(CCN3CCOCC3)C2c2ccco2)c1C (stereo not drawn) do in these assays?
Sfp inh: -3.0%; HP1b chromo inh: 16.9%; BAZ2B inh: 0.5%; JMJD2A Tudor: -29.5%; G9a block: 50.1µM*
